The results in this text go back to PubChem BioAssay AID743398 (Broad Institute, 2014).

Out of some 300,000 compounds screened, about 3,600 (1.2%) were called active. This is one part of a sample in which actives are shown more often than they occur. A number with no mark means an inactive call. Rule as the data show it: active = activation above about 30% (passing the limit was not always enough); inconclusive = no clear call, values can overlap the other calls.

The experiment in a line: activation of beta-catenin signaling reporter – cell-based, plate reader, single point, primary screen (AID 743398).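 Also: 0% = neutral control wells and 100% = positive control wells.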 The note with it: Wnt/beta-catenin reporter cell assay, activator, at 9.35 µM, active compounds read high.
For `O=C(C(=O)N1CCC(CNS(=O)(=O)Cc2ccccc2)CC1)c1cc2ccccc2o1`, the activation is -4.41%. The same measure for `Cc1[nH]nc2c1C(c1ccc(Br)cc1)NC2=O` (stereo not given): 1.31%; for `CC(C)Nc1ccc(-n2nc3ccccc3[n+]2[O-])cc1`: 40.2% (active); for `CCOC(=O)[C@]12CCC=C1N(Cc1cccc3ccccc13)C(=O)[C@H](CC(=O)NCc1cccc(C(F)(F)F)c1)C2`: -1.93%. The same measure for `CC(=O)Nc1cccc(-c2cc(NC=O)c3ncc(-c4ccc(F)c(Cl)c4)n3c2)c1`: -1.52%; for `COCCCn1c(C(=O)NC2CCCCC2)cc2c(=O)n3cccc(C)c3nc21`: -1.3%; for `C=CCN1C(=O)C(Cc2cccc(Cl)c2)S/C1=N/N=C/c1ccco1` (stereo not given): -5.07%. Consider `CCOC(=O)c1cccc(NC(=O)CN2C(=O)C3CC=CCC3C2=O)c1` (stereo not given), for which the activation is 0.82%. As to `COC(=O)[C@]12C[C@H](CC(=O)NCc3ccc(OC)c(OC)c3)C(=O)N(Cc3ccccc3)C1=C[C@H](C(C)C)O[C@@H]2C1CC1`, the activation was -0.346%.

`COC(=O)c1c(-c2ccc(OC)cc2)c2c(c3c4cc(OC)ccc4n(S(=O)(=O)c4ccc(F)cc4)c13)C(=O)N(C)C2`: the activation is -8.37%. The figure for `Cn1c(SCc2c(F)cccc2Cl)nnc1-c1cnccn1` is 41.7% (active). As to `Cc1ccc(S(=O)(=O)N(CCc2ccccc2)c2ccc3c(c2)C2CC3CCN2C(=O)OCc2ccccc2)cc1` (stereo not given), the activation was -4.45%. The same measure for `CSCCNC(=O)c1ccc2nc(Cc3ccccc3F)oc2c1`: 42.9% (active); for `CC(C)c1cc(C(=O)NC2CCCCCC2)c2ccccc2n1`: -2.8%; for `CCN(CC)C(=O)c1sc2nc(-c3ccccc3)ccc2c1N`: 10.1%.

As for `Cc1ccccc1N(C(=O)CNC(=O)c1cccs1)C(C(=O)NC1CCCC1)c1ccncc1` (stereo not given), the activation is -0.349%. As to `COc1ccc2oc(N)nc2c1`, the activation was 2.19%. As for `CCOC(=O)N1CCN(C(=O)C[C@H]2C[C@@]3(C(=O)OC)C(=C[C@H](C4CCCC4)O[C@@H]3C)N(Cc3ccccc3)C2=O)CC1`, the activation was -4.54%. `Cc1csc(NC(=O)C2=COCCO2)n1`: the activation is 5.46%. Regarding `CCOc1cc(/C=C2/C(=N)N3OC(C)=CC3=NC2=O)ccc1OC`, the activation is 39.2% (active). As for `Cc1cccc2c1N(CC(=O)OC(C)C)C(=O)C2=O`, the activation was -1.39%.

Regarding `COc1ccccc1N1CCN(/N=C\C(Br)=C\c2ccccc2)CC1`, the activation was 7.85%.

Take `CCOC(=O)[C@]12CCCC=C1N(CCC1=CCCCC1)C(=O)[C@H](CC(=O)NCCCOC)C2`: the activation was -3.04%.

Regarding `Cc1ccc(Sc2cc(C(=O)c3ccccc3C(=O)O)ccc2[N+](=O)[O-])cc1`, the activation is 0.926%. As for `O=C(Nc1nnc(-c2ccccc2F)s1)c1ccccc1F`, the activation was 32.6% (active). With `Cc1cccc(-c2cnc(C(O)c3ccc4ccccc4c3)[nH]2)c1` (stereo not given), the activation is -0.607%.

With `C[C@H](NC(=O)[C@@H]1CCCN1C(=O)[C@@H]1CCCN1C(=O)c1ccccc1)c1ccccc1`, the activation is -3.41%. The same measure for `Cc1ccc(C(=O)NCC(=O)O)s1`: 0.419%; for `CCCCCn1nnnc1-c1nc2cc3ccccc3cc2[nH]c1=O`: -1.88%; for `COc1cccc(CC(=O)N2CCN(C(=O)C(=O)c3cccc(C(F)(F)F)c3)CC2)c1`: -3.95%.

Consider `COc1ccc(CC(=O)Nc2nc(-c3ccc(F)c(F)c3)cs2)cc1OC`, for which the activation was -5.88%. For the molecule `O=C(Nc1ccc(Cl)cc1)C1Cc2c(-c3ccc4c(c3)OCO4)ccnc2O1` (stereo not given), the activation is -2.4%. As for `CC(C)c1ccc(/C=C/C(=O)NCCCN2CCOCC2)cc1`, the activation is -3.21%. Regarding `Cn1c(-c2ccc(F)cc2)cc2onc(-c3ccccc3Cl)c2c1=O`, the activation was 53.3% (active).

For the molecule `O=C(/C=C/c1ccc([N+](=O)[O-])o1)NNC(=O)c1ccc(F)cc1`, the activation is 37.2% (active). With `Cn1ccc(NC(=O)Nc2ccc(Cl)cc2)n1`, the activation was 20.1%.

On to `Cc1cc(C)n2c(NCc3ccccc3)c(CC(C)C)nc2n1`, for which the activation was -0.325%. Take `Cc1nc2ccc(NC(=O)C3CCCCC3)cc2s1`: the activation was 15.2%.

In the case of `N#Cc1ccccc1NC(=O)c1ccc2c(c1)OCO2`, the activation was 3.38%. For `c1ccc(C2=Nc3cccc4cccc(c34)N2)cc1`, the activation was -4.88%. The same measure for `Cc1cccnc1CC(C)NC(=O)c1cc(COc2cncc(Cl)c2)on1` (stereo not given): 7.75%; for `Cc1cc(/C=C2/SC(=O)N(CC(=O)N3CCCC3)C2=O)c(C)n1C`: -1.52%. The figure for `COC(=O)[C@H](CC(C)C)NC(=O)N1CCCCC1C` (stereo not given in full) is 39.6% (active). For `CCOc1cccc(/C=C/c2ccc3ccccc3n2)c1OC(C)=O`, the activation was 7.85%.

Regarding `CN(C)S(=O)(=O)c1cc(C(=O)Nc2ccn(C)n2)c(Cl)cc1Cl`, the activation is 1.22%.

For `O=[N+]([O-])c1cc(C(F)(F)F)ccc1NN=C1CCCC1`, the activation is 6.33%.

As to `COC(=O)C1=C(C)N(Cc2ccccc2C(F)(F)F)C(=NCc2ccc(C(F)(F)F)cc2)NC1c1ccc(F)cc1` (stereo not given), the activation was -3.9%. As to `Cc1ccnc(NC(=O)CCNS(=O)(=O)c2ccc(C)c(C)c2)c1`, the activation was 35.8% (active). Turning to `c1cc(-c2ccc3[nH]ccc3c2)n2ccnc2c1`, the activation was 3.12%. As to `Cc1nc(NC(=O)c2ccc3c(c2)OCCO3)ccc1Br`, the activation is 48.4% (active). For the molecule `CC(=O)Nc1ccc(-c2nc3ccccc3o2)cc1`, the activation is 62% (active). Take `Cc1cc(C(=O)COc2ccccc2Cl)c(C)n1C1CC1`: the activation was -1.86%. Take `CCOC(=O)C1(C)CCCN(C(=O)c2cccc(Cl)c2)C1` (stereo not given): the activation was -1.09%. Consider `Cc1cnc(NC(=O)c2ccccn2)s1`, for which the activation was 41.6% (active). On to `Cc1nn(CC(=O)Nc2ccc(F)cc2)c(=O)c2ccccc12`, for which the activation was -0.309%. As to `O=C(c1cc(-c2ccccc2O)on1)N1CCCC1`, the activation was 57.5% (active). As for `Cn1c(=NC(=O)c2ccco2)sc2cccc(F)c21`, the activation is 61.6% (active). As to `O=c1[nH]c(-c2ccccc2)cn1C1CCN(Cc2ccc(-c3nc4ccc(F)cc4nc3-c3ccccc3)cc2)CC1`, the activation was 0.441%. As for `CCn1nc(C(=O)OCC(=O)N2c3ccccc3CC2C)c2ccccc2c1=O` (stereo not given), the activation is -0.818%. In the case of `CC[C@H](NC(=O)[C@H](Cc1ccccc1)NC(=O)[C@H]1O[C@@H](n2cnc3c(=O)[nH]c(N)nc32)[C@H](O)[C@@H]1O)c1ccccc1`, the activation is -0.864%. On to `O=C(c1ccncc1)N1CCN(c2ccc3ccccc3n2)CC1`, for which the activation was 3.16%.

As to `O=C1Nc2ccccc2NC(c2ccc3c(c2)OCO3)=C1N(Cc1ccc(F)cc1)C(=O)c1ccco1`, the activation was -2.97%. Consider `CN(Cc1ccccc1)C(=O)c1cccc(C(=O)N(C)Cc2ccccc2)c1`, for which the activation was 1.74%.

Regarding `O=C(NCc1ccccc1)[C@H]1CCCN1C(=O)[C@@H]1CCCN1C(=O)c1ccc(Cl)cc1Cl`, the activation was -5.01%.

In the case of `Cc1ccc(NC(=O)Nc2nnc(-c3ccncc3)s2)cc1`, the activation was 0.919%. The same measure for `Cc1ccc(Cc2nc(-c3cccc(C)c3)no2)cc1`: 16.6%; for `COc1ccc(NC(=O)C(c2ccncc2)n2c(=O)c(-c3cc4ccccc4[nH]3)nc3ccccc32)cc1` (stereo not given): 16.9%; for `Cc1ccn(CCC(=O)N2c3ccccc3CC2C)n1` (stereo not given): -0.727%.

Turning to `Cc1cccc(OCCC(=O)Nc2ccccc2C(N)=O)c1`, the activation was 1.98%. The same measure for `COC(=O)c1sccc1NN1C(=O)c2ccccc2C1=O`: 40.2% (active). As for `COCCNC(=O)C(c1ccc(C)o1)N(Cc1ccccc1)C(=O)Cn1nnc2ccccc21` (stereo not given), the activation is 40.8% (active). On to `COC(=O)[C@]12C[C@H](CC(=O)NCCCCc3ccccc3)C(=O)N(Cc3ccc4c(c3)OCO4)C1=C[C@H](C(C)(C)C)O[C@@H]2C`, for which the activation is -8.78%. The same measure for `COc1cc2ccccc2cc1C(=O)Nc1ccc(NC(=O)c2cccs2)cc1`: -6.22%; for `CCNc1nc(NCC)nc(N/N=C/c2ccc(O)c(OC)c2)n1`: -3.98%; for `Cc1cc2cc3n(c2nn1)N=C(Cl)CC3`: -1.61%. The figure for `CCCCn1nnnc1C(c1ccccc1)N1CCN(c2ccccc2OC)CC1` (stereo not given) is 1.03%; for `COc1ccc(C2/C(=C(/O)c3ccccc3)C(=O)C(=O)N2C)c(OC)c1` (stereo not given) it is 0.335%. With `COCc1cc(=O)n2[nH]c(C)c(-c3ccccc3)c2n1`, the activation was 47.6% (active). Take `Cc1cccc2cc3c(N)c(C(=O)N4CCCc5ccccc54)sc3nc12`: the activation was -13.9%. On to `COc1ccc(Cn2c(-c3ccc(Cl)cc3)c[n+]3ccccc23)cc1`, for which the activation was 68.9% (active). For `O=C(NCc1ccccc1Cl)c1csc([C@@H]2O[C@H](CO)[C@@H](O)[C@H]2O)n1`, the activation is -2.52%.

As to `O=C(Nc1ccc(NC(=O)c2ccccc2F)cc1)c1ccccc1F`, the activation is -1.97%. Turning to `Cc1cc(C)c[n+](-c2nc3ccccc3nc2[N-]S(=O)(=O)c2cccs2)c1`, the activation is -2.64%. Consider `Oc1ccc(-n2nnnc2SCc2c(F)cccc2Cl)cc1`, for which the activation was -2.71%. Turning to `COC(=O)[C@]12CCCCC=C1N(Cc1ccc(Cl)cc1Cl)C(=O)[C@H](CC(=O)NCc1cccc3ccccc13)C2`, the activation was -3.47%.

On to `O=c1oc2ccccc2c(=O)c2ccccc12`, for which the activation is -3.29%.

With `COC(=O)[C@H]1C[C@H](OC(=O)NCc2ccccc2)[C@@]2(O)CN(S(=O)(=O)c3ccc(C)cc3)CC2[C@H]1C(=O)OC` (stereo not given in full), the activation was 0.0463%. Consider `Nc1ncnc2c1ncn2C1OC(CO)CC1O` (stereo not given), for which the activation is 0.661%. As to `C[C@H]1[C@H](c2ccccc2)Oc2cc(Br)ccc2S(=O)(=O)N1Cc1cccc(F)c1`, the activation is -3.84%. For `COc1cccc(/C=C2\SC(=S)N(CCCC(=O)N3CCOCC3)C2=O)c1`, the activation is 3.86%.
